In the library only some 4% were active in any assay of this set; here they are far more common.
EWS-Fli block – blocks EWS/Fli oncoprotein-driven transcription. A673 NR0B1-luciferase reporter, viability-normalised. inhibition, % at 12.6 µM. 0.67% of 350,000 active;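 active = mean inhibition of at least 50% after viability correction, with every replicate also passing that limit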;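 note: firefly luciferase signal divided by Alamar Blue viability fluorescence both relative to DMSO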
esBAF inh – inhibitors of esBAF chromatin remodeling in mouse ES cells. Bmi1-luciferase knock-in reporter, 24 h; 100% = twice the neutral-well signal. 2% of 350,000 active. reporter increase, % at 12.5 µM. AID 602393; in the data active = activation above about 40%;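 note: 0% = median of the plate's neutral control wells and 100% = double that signal; a rise in the Bmi1 reporter signal indicates esBAF inhibition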
PAX8 inh HTS – PAX8 transcriptional activity inhibition; 1.2% of 360,000 active; RMG-I TPO-luciferase reporter, SteadyGlo, 24 h; inhibition, % at 12.6 µM;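 active = mean replicate inhibition at least 60% with every replicate also reaching 60%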;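 note: luciferase light reporting Pax8 driven TPO promoter activity; plate controls were median of neutral control wells for no effect and mitoxantrone controls for full effect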
DNA binding – binds DNA displacing acridine orange | shares compounds with EWS-Fli block | salmon sperm DNA acridine orange fluorescence polarization | AC35, µM (highest dose often 68 µM), without a hit: top-dose activity change, negative = DNA binding | 2% of 640 active;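 active = fitted curve reaches a 35% signal fall AC35 below twice the sample's top valid tested dose, actives reach about 48 µM in these data; inactive = the rest, including activity in the rising direction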;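 note: lower polarization ratio signals compound binding to DNA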
Starred values were filed as active, the others as inactive.

Results for Cc1ccc(S(=O)(=O)N(C)C[C@H]2Oc3c(cccc3N(C)C)C(=O)N([C@@H](C)CO)C[C@@H]2C)cc1 ?
EWS-Fli block: 53*; esBAF inh: 2; PAX8 inh HTS: -9; DNA binding: -11%

Results for C[C@@H]1CN([C@@H](C)CO)C(=O)c2cccc(NC(=O)Nc3ccccc3)c2O[C@@H]1CN(C)Cc1ccc(-c2ccccc2)cc1 ?
EWS-Fli block: 78*; esBAF inh: 0; PAX8 inh HTS: 15; DNA binding: 0%

Results for C[C@@H]1CN([C@H](C)CO)C(=O)c2cccc(N(C)C)c2O[C@@H]1CN(C)Cc1ccc(C(=O)Nc2ccccc2N)cc1 ?
EWS-Fli block: 56*; esBAF inh: -2; PAX8 inh HTS: 32; DNA binding: -3%

How did C[C@H](CO)N1C[C@H](C)[C@H](CN(C)Cc2ccc(C(=O)Nc3ccccc3N)cc2)Oc2c(NC(=O)C3CC3)cccc2C1=O do in these assays?
EWS-Fli block: 26; esBAF inh: -12

How did C[C@H]1CN([C@@H](C)CO)C(=O)c2cccc(NC(=O)c3ccc(-c4nccs4)cc3)c2O[C@@H]1CN(C)Cc1ccc(C(=O)Nc2ccccc2N)cc1 do in these assays?
EWS-Fli block: 52*; esBAF inh: 1; DNA binding: 7%

How did C[C@H]1CN([C@@H](C)CO)S(=O)(=O)c2ccc(C#Cc3cccc(F)c3)cc2O[C@H]1CN(C)S(=O)(=O)c1ccccc1F do in these assays?
EWS-Fli block: 0; esBAF inh: 4

Results for COc1ccc2c3c(n(C)c2c1)[C@H](CO)N(C)CC31CN(S(=O)(=O)c2cccc(F)c2)C1 ?
EWS-Fli block: -2

Results for O=C(C[C@H]1CC[C@H](NC(=O)c2ccc3c(c2)OCO3)[C@@H](CO)O1)NCc1ccc(Cl)cc1 ?
EWS-Fli block: -25; esBAF inh: 7; PAX8 inh HTS: 1

What do the screens show for `C[C@@H]1CN([C@@H](C)CO)C(=O)c2cccc(NC(=O)Nc3cccc4ccccc34)c2O[C@@H]1CN(C)Cc1ccc(C(=O)Nc2ccccc2N)cc1`?
EWS-Fli block: 54*; PAX8 inh HTS: 40; DNA binding: 2%

Results for C[C@@H]1CN([C@H](C)CO)C(=O)c2cc(C#CCN(C)C)cnc2O[C@H]1CN(C)Cc1ccc(-c2ccccc2)cc1 ?
EWS-Fli block: 54*; esBAF inh: -6; DNA binding: -17%

How did C[C@H](CO)N1C[C@H](C)[C@H](CN(C)Cc2ccc(C(=O)Nc3ccccc3N)cc2)Oc2c(cccc2N(C)C)C1=O do in these assays?
EWS-Fli block: 54*; esBAF inh: -5; PAX8 inh HTS: 9; DNA binding: 4%

How did CN(C)C(=O)[C@H]1[C@H](CO)[C@H]2Cn3c(ccc(-c4cncnc4)c3=O)[C@H]2N1Cc1ccccc1F do in these assays?
EWS-Fli block: -2; esBAF inh: -5; PAX8 inh HTS: -14

Results for C[C@H]1CN([C@@H](C)CO)C(=O)c2cccc(NC(=O)Nc3ccccc3)c2O[C@@H]1CN(C)Cc1ccc(-c2ccccc2)cc1 ?
EWS-Fli block: -10; esBAF inh: 0; PAX8 inh HTS: -29

Results for Cc1ccc(S(=O)(=O)N(C)C[C@H]2Oc3c(cccc3N(C)C)C(=O)N([C@H](C)CO)C[C@@H]2C)cc1 ?
EWS-Fli block: 8; esBAF inh: -1; PAX8 inh HTS: -4

Screens deposited in PubChem by Broad Institute.
